An excerpt weighted towards active compounds, which were near 7.4% of everything screened.
Rab9 prom act = qHTS Assay for Rab9 Promoter Activators; 2.8% of 320,000 active; Potency, µM (top dose mostly 9.22 µM), for the others: at the highest dose activation, negative = inhibition, usual class: activators; AID 485297, 2010; Huh7 Rab9 promoter-luciferase reporter, luminescence, 24 h; note: % of control where 0% means no effect; nearly all actives have a fitted effect of over 60% in size
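Quantitative HTS format; Huh7 Rab9-luciferase reporter cells (1500/well) receive compound 2 h post-plating, incubate 24 h at 37 °C, then get luciferase reagent for 10 min before luminescence reading.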
FLuc counter = qHTS profiling assay for firefly luciferase inhibitor/activator using purifed enzyme and Km concentrations of substrates (counterscreen for miR-21 project); purified FLuc, Km substrates, luminescence inhibition; 6.9% of 360,000 active; Luciferin 4-monooxygenase (Photinus pyralis), P08659; Potency, µM (titrated, usually from 57.5 µM), without a hit: top-dose activity change, negative = inhibition, most hits filed as inhibitors;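 note: plate controls were vehicle for no effect and reference inhibitor for full effect; nearly all actives have a fitted effect of over 55% in size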
Target sequence (P08659 whole entry, looked up): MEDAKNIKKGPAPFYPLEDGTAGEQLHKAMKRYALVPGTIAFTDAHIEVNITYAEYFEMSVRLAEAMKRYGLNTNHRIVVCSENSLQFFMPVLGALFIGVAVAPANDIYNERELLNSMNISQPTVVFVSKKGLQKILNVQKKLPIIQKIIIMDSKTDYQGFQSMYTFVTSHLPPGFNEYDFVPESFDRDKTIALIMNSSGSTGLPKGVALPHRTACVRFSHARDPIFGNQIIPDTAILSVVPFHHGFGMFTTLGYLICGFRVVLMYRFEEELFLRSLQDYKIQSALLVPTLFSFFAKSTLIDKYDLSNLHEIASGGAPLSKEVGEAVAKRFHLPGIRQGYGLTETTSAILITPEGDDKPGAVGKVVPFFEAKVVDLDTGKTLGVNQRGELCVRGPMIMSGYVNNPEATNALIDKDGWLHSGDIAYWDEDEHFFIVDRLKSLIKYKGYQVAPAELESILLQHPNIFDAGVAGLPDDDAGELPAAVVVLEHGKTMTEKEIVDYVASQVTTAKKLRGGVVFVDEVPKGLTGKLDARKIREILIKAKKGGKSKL
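Purified P. pyralis luciferase (10nM final) with 10uM D-luciferin and 10uM ATP (Km levels) in 50mM Tris acetate pH 7.5, 10mM Mg acetate, 0.01% Tween-20, 0.05% BSA; qHTS 6-point titration, ~60 µM downward; luminescence read.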
NPC1 prom act = qHTS Assay for NPC1 Promoter Activators; 2.4% of 320,000 active; Huh7 NPC1 promoter luciferase reporter, 24 h; Potency, µM (series often up to 9.22 µM), for inactives: at the top dose activation, usual class: activators; note: % of control where 0% means no effect; nearly all actives have a fitted effect of over 60% in size
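Readout is luciferase luminescence, reflecting NPC1 promoter activation in stably transfected Huh7 cells after 24 h compound exposure at 37 °C in reduced-serum medium with 10% FBS.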
SMN2 splice up = qHTS Assay for Enhancers of SMN2 Splice Variant Expression. Potency, µM (series often up to 46.1 µM), inactives show at the highest dose activity change, positive = activation, actives largely listed as activators. 2.8% of 210,000 active. HEK293 SMN2-luciferase splicing reporter, luminescence, 30-36 h; note: % of control where 0% means no effect; nearly all actives have a fitted effect of over 55% in size
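qHTS luciferase splicing reporter: luminescence rises when SMN2 exon 7 is included in transfected HEK293 cells. Compound exposure lasted 30-36 h at 37C, with 4.5 mM final sodium butyrate as control, followed by a ONE-Glo read.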
ELG1 genotox = qHTS screen for small molecules that induce genotoxicity in human embryonic kidney (HEK293T) cells expressing luciferase-tagged ELG1. HEK293T ELG1-luciferase reporter, luminescence, 16 h. Potency, µM (top dose mostly 46 µM), without a hit: at the highest dose activity change, positive = activation, hits mostly activators. 1.3% of 330,000 active. AID 504466, 2011; note: % of control where 0% means no effect; nearly all actives have a fitted effect of over 60% in size
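Quantitative HTS format in 1536-well plates. HEK293T ELG1-luciferase reporter cells receive test compound and are incubated 16 hr at 37 °C, 5% CO2; ONE-Glo added, 30 min room temperature, then luminescence read.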
* hit, by the source's call; ? = inconclusive; nt = not tested or not shown; [ ] = remark or other dose. Calls come from the whole dose curve; as a rule, active = well fitted curve in the direction sought with a large enough effect; inconclusive = small, poorly fitted or top-dose-only effect, or another doubt; inactive = no such curve, though single readings can be large; an effect the other way counts as inactive or inconclusive. Potency is the fitted concentration of half-maximal effect.

SMILES | Rab9 prom act | FLuc counter | NPC1 prom act | SMN2 splice up | ELG1 genotox
COc1ccc(N(/N=C2\Sc3ccccc3C2=O)C(C)=O)cc1 | ? | 12µM* | 10% | 16µM* | ?
COc1ccccc1/C=C\C=N\NC(=O)c1ccco1 | ? | ? | 20% | 23% | ?
COc1ccc(N2CCN(C(=O)CCc3c(C)nn(-c4ccc(N5CCCC5)nn4)c3C)CC2)cc1 | nt | -9% | nt | nt | nt
CCOc1ccc(C2NC(=O)C(C#N)=C(S)N2c2ccc(C)cc2)cc1OC (configuration not stated) | -1% | 17µM* | -2% | -13% | 12%
O=C(NC1=NCCS1)c1cc(-c2ccc(-c3ccccc3)cc2)nc2ccccc12 | 1.8µM* | 0.85µM* | 4µM* | -7%[1.84 µM] | 13%
CCN(CC(=O)NCc1ccc(Cl)cc1)C(=O)COc1cccc(Cl)c1 | -6% | 5% | -3% | nt | 1%
N#C/C(=C\c1ccc(-c2ccc(F)cc2F)o1)c1nc2ccccc2[nH]1 | nt | -11% | nt | 3% | nt
CC(C)(C)NS(=O)(=O)c1cccc(S(=O)(=O)c2cccc(S(=O)(=O)NC(C)(C)C)c2)c1 | 1.6µM* | 5.4µM* | 2.5µM* | 14µM* | ?
O=C(c1cc(COc2ccc(F)cc2Cl)on1)N1CC2C[C@@H]3CC1C[C@H](C2)C3 | 2.5µM* | 6.7µM* | 3.2µM* | nt | 9.2µM*
CC(C)(C)c1ccc(/C=C/C(=O)N2CCN(c3ncccn3)CC2)cc1 | -3% | 24µM* | -3% | -4% | -3%
Cc1cc(NC(=O)CSc2nnc(-c3ccccc3F)n2N)no1 | nt | nt | nt | nt | 3%
COc1cc(N=Nc2c(O)c3ccccc3[nH]c2=O)c(OC)cc1N=Nc1ccccc1 | -1% | 15µM* | 3% | nt | -4%
O=C1COc2ccc(OCc3ccc(F)cc3)cc21 | 1.1µM* | 4.3µM* | 1.4µM* | 11µM* | ?
CCCSc1nnc(NC(=O)Cc2coc3cc(C)ccc23)s1 | nt | 0% | nt | 9% | nt
CCNC(=O)c1c(O)c2c([nH]c1=O)CCCC2 | 15% | -10% | 2% | nt | 3%
S=C(N/N=C/c1ccc(Br)cc1)N1CCCCC1 | 0.89µM* | 27µM* | 4µM* | nt | ?
COc1cc(/C=N/NC(=O)c2ccncc2)ccc1OC(=O)c1ccccc1Cl | -12% | ? | -6% | -1% | -3%
COc1cccc(NC(=O)COC(=O)c2ccccc2C(=O)N(C)c2ccccc2)c1 | -5% | ? | 3% | nt | -2%
O=C(NC(Cc1c[nH]c2ccccc12)C(=O)N/N=C/c1cccc2ccccc12)c1cccs1 (configuration not stated) | 0% | 2% | -1% | 6% | -5%
CCC(C)(C)C1CCC(=NNc2nc3ccccc3[nH]2)CC1 (configuration not stated) | 7% | 12µM* | 6% | 1% | 2%
COc1ccc(NC(=O)COc2ccccc2)c(OC)c1 | ? | 19µM* | ? | 21% | 18µM*
CC(C)(C)c1ccc(S(=O)(=O)NCC(=O)Nc2ccc(-c3nc4ccccc4s3)cc2)cc1 | 27% | ? | -2% | 11µM* | ?
O=C(COc1ccc(Cl)cc1)NCC(c1ccco1)S(=O)(=O)c1ccc(F)cc1 (configuration not stated) | nt | -10% | nt | nt | nt
Cc1ccc(-n2ncc3c(N4CCCC4)ncnc32)c(C)c1 | ? | ? | ? | -17% | -7%
C/C(NC(=O)c1cccc(F)c1)=C1/C(=O)C[C@@H]2[C@H]1C2(C)C | 25% | 11µM* | 25% | 6% | ?
SMILES | Rab9 prom act | FLuc counter | NPC1 prom act | SMN2 splice up | ELG1 genotox
COc1ccc(NC(=O)Nc2ccccc2OC)cc1 | ? | 8.5µM* | ? | ? | 9.2µM*
N/C(=N\OC(=O)CCCc1ccccc1)c1cccc([N+](=O)[O-])c1 | 0% | ? | -1% | 13% | 0%
Cc1[nH]c2ccccc2c1/C=N/NC(=O)c1ccc(N)cc1 | 1% | 12µM* | -5% | nt | 7%
O=C(O)CCC(=O)N1CCN(c2nc3ccccc3s2)CC1 | 2% | -6% | 0% | 26% | 0%
CCCn1cc(S(=O)(=O)c2cccc(Cl)c2)c(=O)c2cc(F)c(N3CCN(CC)CC3)cc21 | nt | -1% | nt | nt | nt
COc1ccccc1N1CCN(C(=O)c2ccc3[nH]c4c(c3c2)CC(C)CC4)CC1 (configuration not stated) | 1% | 19µM* | -3% | 6% | -8%
COc1ccc(/C=C2\Oc3cc(OCC(=O)N4CCC(C(=O)O)CC4)ccc3C2=O)c(OC)c1OC | -6% | ? | -1% | nt | 6%
COc1ccc(/C(C)=N/Nc2ccccc2Cl)c(O)c1 | 0% | 11µM* | 0% | nt | ?
Cc1cccc(NC(=O)C2C3C=CC(O3)C2C(=O)O)c1 (configuration not stated) | 1% | -2% | -1% | nt | -7%
Cc1cccnc1NC(=O)Cn1nc(-c2ccccc2)oc1=S | 1.3µM* | -7% | 3.2µM* | 3.2µM* | ?
CCCNC(=O)Nc1nc2ccccc2s1 | 2.5µM* | 9.5µM* | 2.2µM* | nt | ?
N/C(Cc1cccs1)=N\OC(=O)COc1ccc(Cl)cc1Cl | 23% | 15µM* | 28% | 41% | 16µM*
COc1ccc2c(=O)cc(C(=O)O)oc2c1 | 1% | 0% | -5% | 10% | 0%
COc1cc(/C=C2/C(=O)N(c3ccc(Br)cc3)N=C2C)cc([N+](=O)[O-])c1O | 5% | ? | 2% | nt | 1%
O=C(Nc1ccc(NC(=O)c2ccc3c(c2)OCCO3)cc1)c1ccccc1 | -7% | 2% | -3% | nt | ?
c1ccc(-c2cccs2)nc1 | 0% | 5% | 1% | nt | -2%
CC(=O)c1cc(C#N)c(SCc2ccncc2)nc1C | 8% | -2% | 1% | nt | -4%
COc1ccccc1/C=N/OCc1cc(C(C)=O)ccc1OC | -1%[1.84 µM] | -7% | -3% | nt | 3%

High-throughput results from PubChem BioAssay.
